# Reference: PubChem BioAssay (NCATS)
# Several values for one entry are separate records, joined by “and”; a condition that tells them apart may be missing. Equal values may be shown once. Inconclusive results are not listed. Activity calls are given as the source filed them. Unless noted, calls follow the shape of the dose curve; as a rule, active = well fitted curve in the direction sought with a large enough effect; inconclusive = small, poorly fitted or top-dose-only effect, or another doubt; inactive = no such curve, though single readings can be large; an effect the other way counts as inactive or inconclusive.
# Legend:
# [1] = HEK-293 Cancer Cell Toxicity qHTS against the NCATS CANVASS Library (AID 1347355); also: potency is read from the fitted curve at half-maximal effect; nearly all actives have a fitted effect of over 65% in size
# In short: (§1)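 First, 1000 cells go into each well and rest for 4 hours. Next, an 11-point dilution range is pinned in. Plates then incubate 72 hours before CellTiter-Glo addition and luminescence reading.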
# [2] = DH5-alpha competent E. coli microbial cell viability qHTS against the NCATS CANVASS Library (AID 1347377); conditions: outcome: dose series up to 46.1 µM unless noted
# In short: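 Bacteria were dispensed at 0.2 OD, then compounds were pin-transferred. Plates were incubated overnight at 37C, after which BacTiter-Glo was added and luminescence measured 20 min later.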
# [3] = qHTS for Inflammasome Signaling Inhibitors: IL-1-beta AlphaLISA screen against the NCATS CANVASS Library (AID 1347379);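 also: human THP-1 cells primed with LPS then triggered with ATP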;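 as to Potency: secreted IL-1B measured as AlphaLISA emission at 615 nm; potency is read from the fitted curve at half-maximal effect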;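 as to activity change, negative = inhibition: secreted IL-1B measured as AlphaLISA emission at 615 nm; % is scaled to controls: 0 for no effect and ±100 for the full control effect; lower signal means less IL-1B release which is the wanted effect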
# In short: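 Secreted IL-1B from human THP-1 cells quantified by AlphaLISA 16 hr after compound addition (final up to 57.5 uM). A 1 hr compound pretreatment preceded inflammasome activation with 250 ng/mL LPS plus 1.25 mM ATP (final).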
# [4] = qHTS for inhibitors of ER calcium dysfunction: SERCaMP assay screened against the NCATS CANVASS Library (AID 1347393); also: nearly all actives have a fitted effect of over 40% in size; also: potency is read from the fitted curve at half-maximal effect;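 as to activity change, negative = inhibition: % is scaled to controls: 0 for no effect and ±100 for the full control effect; lower secreted reporter signal means inhibitor of ER calcium depletion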
# In short: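 qHTS in SH-SY5Y reporter cells: 16 h compound pretreatment, 4 h thapsigargin, then secreted Gaussia luciferase measured by luminescence.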
# [5] = HPAF-II Cancer Cell Toxicity qHTS against the NCATS CANVASS Library (AID 1347346); also: nearly all actives have a fitted effect of over 55% in size; also: potency is read from the fitted curve at half-maximal effect
# In short: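 First, HPAF-II cells are plated (1000 cells/well) and held 4 h at 37 degrees C. Next, compounds are pin-transferred as an 11-point series. After 72 h, CellTiter-Glo is added and luminescence measured.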
# [6] = Panc-1005 Cancer Cell Toxicity qHTS against the NCATS CANVASS Library (AID 1347349); also: nearly all actives have a fitted effect of over 60% in size; also: potency is read from the fitted curve at half-maximal effect
# In short: (§2)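 Following a 4 h pre-incubation of 1000 seeded cells, compounds were pinned in an 11-pnt dilution series and left for 72 h; viability then came from CellTiter-Glo.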
# [7] = UWB1.289 Cancer Cell Toxicity qHTS against the NCATS CANVASS Library (AID 1347347); also: nearly all actives have a fitted effect of over 60% in size; also: potency is read from the fitted curve at half-maximal effect
# In short: as §2
# [8] = KB-3-1 Cancer Cell Toxicity qHTS against the NCATS CANVASS Library (AID 1347366); also: nearly all actives have a fitted effect of over 75% in size; also: potency is read from the fitted curve at half-maximal effect
# In short: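 Seed KB-3-1 cells at 500/well in DMEM with 10% FBS, add compounds, incubate 72 hr at 37C and 5% CO2, then add CellTiter-Glo and read luminescence after 10 minutes.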
# [9] = COV-362 Cancer Cell Toxicity qHTS against the NCATS CANVASS Library (AID 1347352); also: % is scaled to controls: 0 for no effect and ±100 for the full control effect
# In short: as §1
# [10] = qHTS to identify inhibitors of the type 1 interferon - major histocompatibility complex class I in skeletal muscle: primary screen against the NCATS Mechanism Interrogation Plate v5.0 (MIPE) Libary (AID 1347411); also: nearly all actives have a fitted effect of over 65% in size; also: potency is read from the fitted curve at half-maximal effect;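 as to activity change, negative = inhibition: plate controls were vehicle for no effect and reference inhibitor for full effect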
# In short: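 Seed engineered human myoblasts (HLA-B HiBit) in medium without dexamethasone containing 4 ng/ml IFN-beta; after 1 hr add compound titrations (top 46 uM final). Incubate 24 hrs at 37 C, lyse 10 min with HiBiT reagent, read luminescence.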
# [11] = Primary qHTS for inhibitors of nuclear receptor binding SET domain protein 2 (NSD2) in an isogenic RCH-ACV NSD2 p.E1099K mutant (9B) (AID 1645876); also: potency is read from the fitted curve at half-maximal effect; nearly all actives have a fitted effect of over 70% in size
# [12] = Primary qHTS for inhibitors of nuclear receptor binding SET domain protein 2 (NSD2) in an RCH-ACV wild type WT cells (2C) (AID 1645877); also: potency is read from the fitted curve at half-maximal effect; nearly all actives have a fitted effect of over 70% in size
# [13] = molecular target: Glutathione peroxidase 1 (Homo sapiens) (UniProt P07203); assay: Primary qHTS Assay for Inhibitors of Recombinant Selenoprotein Glutathione Peroxidase 1 (GPX1) (AID 1845191); also: nearly all actives have a fitted effect of over 65% in size
# Sequence of Glutathione peroxidase 1 (Homo sapiens) (P07203 whole entry, looked up): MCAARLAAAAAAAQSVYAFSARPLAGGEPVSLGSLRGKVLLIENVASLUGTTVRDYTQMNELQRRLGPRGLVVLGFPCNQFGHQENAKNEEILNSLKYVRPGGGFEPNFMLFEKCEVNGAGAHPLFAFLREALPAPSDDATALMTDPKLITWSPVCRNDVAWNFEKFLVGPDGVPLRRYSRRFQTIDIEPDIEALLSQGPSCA
# In short: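 GPX1 10 nM, GR 100 nM, GSH 1 mM, NADPH 0.5 mM, CHP 0.5 mM (final). 30-min cpd preincubation, RT. Ex340/Em450 read t=0, t=15 min.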
# [14] = molecular target: Phospholipid hydroperoxide glutathione peroxidase GPX4 (Homo sapiens) (UniProt P36969); assay: Primary qHTS Assay for Inhibitors of Recombinant Selenoprotein Glutathione Peroxidase 4 (GPX4) (AID 1845192); conditions: outcome: dose series up to 50 µM unless noted; also: nearly all actives have a fitted effect of over 65% in size; also: potency is read from the fitted curve at half-maximal effect; as to activity change, negative = inhibition: % is scaled to controls: 0 for no effect and ±100 for the full control effect
# Sequence of Phospholipid hydroperoxide glutathione peroxidase GPX4 (Homo sapiens) (P36969 whole entry, looked up): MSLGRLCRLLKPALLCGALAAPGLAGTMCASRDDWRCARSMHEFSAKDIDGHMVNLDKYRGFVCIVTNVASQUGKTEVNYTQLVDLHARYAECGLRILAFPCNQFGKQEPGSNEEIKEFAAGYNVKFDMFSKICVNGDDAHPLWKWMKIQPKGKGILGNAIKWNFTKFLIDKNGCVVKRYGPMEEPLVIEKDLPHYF
# In short: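 qHTS, GR-coupled: GPX4 200 nM + cpd 30 min RT → GSH 1 mM, NADPH 0.5 mM, GR 100 nM → CHP 0.5 mM start; fluor 340/450 at t0 and t15 min; no-enzyme wells as control.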
# [15] = qHTS assay to identify inhibitors of the type 1 interferon - major histocompatibility complex class I in skeletal muscle: Counter screen cell viability and HiBit confirmation (AID 1347412); conditions: iHSKM muscle cells + IFN-b, HiBiT or CellTiter-Glo, 24 h; for activity change, negative = inhibition: at 45.9 µM (top of the series); also: potency is read from the fitted curve at half-maximal effect; as to activity change, negative = inhibition: % is scaled to controls: 0 for no effect and ±100 for the full control effect; as to all read-outs here: nearly all actives have a fitted effect of over 60% in size
# In short: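 Myoblasts (C25cl48, HLA-B HiBiT) seeded in medium without dexamethasone, IFN-b 4 ng/ml added except unstimulated columns; 1 hr later compounds pinned (12-pt 1:3, top 46 uM final). Incubated 24 hrs, lysed 10 min, luminescence measured.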
# [16] = qHTS drug screen for cell cycle checkpoint inhibitors in PARPi-resistant BRCA-mutant ovarian cancer cell lines. (AID 1963452; calls by dose curve; also: potency is read from the fitted curve at half-maximal effect); conditions: PEO1/OlaR viability, CellTiter-Glo luminescence, 96 h; for Z-AUC: stronger effect = lower value
# In short: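 PEO1, PEO4 and PEO1/OlaR ovarian cancer cells, 600 per well, exposed 96 h at 37C to a dilution series. Viability read by CellTiter-Glo luminescence, normalized to DMSO and empty wells; activity summarized as Z-AUC.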
# [17] = measured here: PEO1 parental Z-AUC
compound,measurement,setting,value
O[C@H]1C=C2[C@H]3CN(Cc4cc5c(cc43)OCO5)[C@H]2C[C@@H]1O,Potency,[1],5.26 µM (active)
same,outcome,[2],inactive
same,Potency,[3],inactive
same,Potency,[4],inactive
C/C(=C\[C@H](C)C(=O)/C=C/CC1CC(=O)NC(=O)C1)[C@@H]1OC(=O)CCCC/C=C/[C@H](O)[C@@H](O)[C@@H]1C,Potency,[5],18.8 µM (active)
same,Potency,[6],14.9 µM (active)
same,Potency,[1],23.5 µM (active)
same,outcome,[2],inactive
same,Potency,[3],21.7 µM (active)
same,Potency,[4],19.3 µM (active)
C=C1C[C@H]2O[C@@H]3[C@@H]4[C@H](CC[C@@](C)(O)[C@@H]42)[C@H](C)COC3(C)[C@@H](OC(=O)CCCCCCC)CC1=O (stereo not given in full),Potency,[7],18.8 µM (active)
same,Potency,[1],14.8 µM (active)
same,outcome,[2],inactive
same,Potency,[3],19.3 µM (active)
COc1cc(C2C3=C(Cc4cc5c(cc42)OCO5)C(=O)OC3)cc(OC)c1OC (stereo not given),Potency,[1],0.059 µM (active)
same,Potency,[8],0.105 µM (active)
same,outcome,[2],inactive
same,Potency,[3],inactive
CC[C@@H](c1cc(OC)c(OC)cc1OC)[C@H](C)[C@@H](/C(C)=C/c1cc(OC)c(OC)cc1OC)c1cc(OC)c(OC)cc1OC,Potency,[7],inactive
same,Potency,[9],inactive
same,Potency,[8],inactive
same,outcome,[2],inactive
same,Potency,[4],2.43 µM (active) and 19.3 µM (active)
CO[C@@H]1[C@H](O)[C@@H](C)O[C@@H](OC[C@@H]2C(C)OC(=O)/C=C/[C@H](C)C(O[C@@H]3O[C@H](C)CC4(OC(=O)O[C@@H]4C)C3O)[C@@H](C)CC(C)C(=O)/C=C/[C@H]3OC23)[C@@H]1OC (stereo not given in full),Potency,[5],inactive
same,Potency,[7],18.8 µM (active)
same,Potency,[1],20.9 µM (active)
same,outcome,[2],inactive
same,Potency,[3],inactive
same,Potency,[4],8.6 µM (active)
CN[C@@H](C)C(=O)N[C@@H]1C(=O)N(Cc2c(C)ccc3ccccc23)c2ccc(C#N)cc2N(C(C)=O)[C@H]1C,Potency,[10],inactive
C[C@@H]1C[C@H](N)C[C@H](c2ccncc2NC(=O)c2ccc(F)c(-c3c(F)cccc3F)n2)C1,Potency,[10],26.2 µM (active)
same,Potency,[11],14.8 µM (active)
same,Potency,[12],11.8 µM (active)
same,Potency,[13],inactive
same,Potency,[14],inactive
same,"activity change, negative = inhibition",[15]; HiBiT,-24.5% (inactive)
same,"activity change, negative = inhibition",[15]; Viability,-19.6% (inactive)
COc1cccc2c1C(=O)c1c(O)c3c(c(O)c1C2=O)C[C@@](O)(/C(CO)=N/NC(=O)CCCCCN1C(=O)C=CC1=O)C[C@@H]3O[C@H]1C[C@H](N)[C@H](O)[C@H](C)O1,Potency,[10],3.3 µM (active)
same,Potency,[11],0.209 µM (active)
same,Potency,[12],0.132 µM (active)
same,Potency,[13],inactive
same,Potency,[14],inactive
same,Potency,[16],1.1 µM (active)
same,Z-AUC,[16]; [17],-1.6
same,Z-AUC,[16]; measured here: PEO4 Z-AUC,-1.55
same,Potency,[15]; HiBiT,2.79 µM (active)
same,"activity change, negative = inhibition",[15]; Viability,-0.403% (inactive)
C/C(=C\[C@H](C)C(=O)C[C@H](O)CC1CC(=O)NC(=O)C1)[C@@H]1OC(=O)CCCC/C=C/[C@@H](O)C[C@@H]1C,Potency,[7],9.41 µM (active)
same,Potency,[3],34.3 µM (active)
same,Potency,[4],inactive
CC[C@H]1[C@@H](C)[C@@H](c2cc(OC)c(OC)cc2OC)[C@H](C)[C@@H](c2cc(OC)c(OC)cc2OC)[C@@]12C=C(OC)C(=O)C=C2OC,Potency,[5],21.1 µM (active)
same,Potency,[7],23.6 µM (active)
same,Potency,[6],16.8 µM (active)
same,Potency,[1],14.8 µM (active)
same,outcome,[2],inactive
same,Potency,[4],0.86 µM (active)
C=C1C(=O)O[C@H]2[C@H]1CCC(C)=C1CC[C@@](C)(O)[C@@H]12,Potency,[7],18.8 µM (active)
same,Potency,[6],16.8 µM (active)
same,Potency,[4],2.72 µM (active)
CC(C)[C@@H]1CC(=O)c2coc3c2[C@H]1C[C@@H](C)C3=O,Potency,[5],inactive
same,outcome,[2],inactive
same,Potency,[3],inactive
same,Potency,[4],inactive
C/C(=C\[C@@H](C)CC/C=C/CC/C=C/C(=O)O)[C@H](O)[C@H](C)C(=O)CCCC1CC(=O)NC(=O)C1,Potency,[5],6.68 µM (active)
same,Potency,[9],inactive
same,outcome,[2],inactive
same,Potency,[3],inactive
C[C@H](c1cnc(N)[nH]1)c1ccc(O)c2[nH]cc(-c3cnc(-c4c[nH]c5ccccc45)c(=O)[nH]3)c12,Potency,[7],inactive
same,Potency,[6],inactive
CC[C@@H]1[C@H](C)[C@H](c2cc(OC)c(OC)cc2OC)[C@@H](C)[C@H](c2cc(OC)c(OC)cc2OC)[C@]12C=C(OC)C(=O)C=C2OC,Potency,[5],18.8 µM (active)
C/C=C/c1cc2c(c(=O)o1)C(=O)[C@@H](O)[C@H](C)O2,Potency,[6],13.3 µM (active)
same,Potency,[1],9.35 µM (active)
same,outcome,[2],inactive
same,Potency,[3],21.7 µM (active)
Cc1cc(C)c(CNC(=O)c2cc(-c3ccc(N4CCN(C)CC4)nc3)cc3c2c(C)cn3C(C)C)c(=O)[nH]1,Potency,[10],inactive
same,Potency,[11],16.6 µM (active) and 18.6 µM (active)
same,Potency,[12],20.9 µM (active)
same,Potency,[13],inactive
same,Potency,[14],12.8 µM (active)
same,Z-AUC,[16],-1.15 (inactive) and -0.405 (inactive)
same,Z-AUC,[16]; [17],-1.04 and 0.4
same,Z-AUC,[16]; measured here: PEO4 Z-AUC,-1.52 and 0.0539
same,"activity change, negative = inhibition",[15]; HiBiT,0.953% (inactive)
same,"activity change, negative = inhibition",[15]; Viability,-10.1% (inactive)
C=C1C[C@H]2O[C@@H]3[C@@H]4[C@H](CC[C@@](C)(O)[C@@H]42)[C@H](C)COC3(C)[C@@H](OC(=O)CCCCCCC)C[C@H]1O (stereo not given in full),outcome,[2],inactive
